According to PubChem BioAssay (Tox21):
Values without a mark were called inactive. Results filed as inconclusive are left out. Where a call stands in place of a potency, no number is given. Activity calls are given as the source filed them. Unless noted, the call rests on the fitted dose curve.

Key:
[1] = Nuclear factor erythroid 2-related factor 2/antioxidant responsive element (Nrf2/ARE) small molecule agonists: qHTS cell viability counter screen in human keratinocytes (AID 1919968; active means well fitted curve in the direction sought with a large enough effect in the repeat runs; an effect the other way counts as inactive or inconclusive; further: nearly all actives have a fitted effect of over 55% in size)
Method in brief: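 Viability counter-screen: KeratinoSens reporter cells, DMSO-delivered compounds, 23 h at 37 C, CellTiter-Fluor fluorescence.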

[2] = Nuclear factor erythroid 2-related factor 2/antioxidant responsive element (Nrf2/ARE) small molecule agonists: luciferase reporter gene qHTS assay in human keratinocytes (AID 1919969); further: nearly all actives have a fitted effect of over 35% in size; further: potency means the concentration at half of the fitted maximal effect
[3] = target: Gonadotropin-releasing hormone receptor (Homo sapiens) (UniProt P30968); assay: Human gonadotropin-releasing hormone receptor (GnRHR) small molecule agonists, calcium flux assay in GnRHR-HEK293 cells (AID 1920063); further: nearly all actives have a fitted effect of over 35% in size
Chain of Gonadotropin-releasing hormone receptor (Homo sapiens) (P30968 whole entry, looked up): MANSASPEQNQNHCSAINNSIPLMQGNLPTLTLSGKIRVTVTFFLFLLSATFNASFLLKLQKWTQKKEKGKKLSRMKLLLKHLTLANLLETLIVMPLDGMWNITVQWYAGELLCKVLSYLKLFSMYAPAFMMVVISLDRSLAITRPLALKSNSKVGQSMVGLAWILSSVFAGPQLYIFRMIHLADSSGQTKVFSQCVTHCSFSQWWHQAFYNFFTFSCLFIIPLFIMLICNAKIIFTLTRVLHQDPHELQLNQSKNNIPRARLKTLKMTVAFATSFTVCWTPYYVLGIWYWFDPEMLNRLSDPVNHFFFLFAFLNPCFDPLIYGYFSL
Method in brief: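 Tox21-format agonist screen using human GnRHR-expressing HEK293 cells and a fluorescent calcium dye; kinetic 3-min fluorescence reading after compound addition, 15-point concentration series run in triplicate.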

[4] = target: KiSS-1 receptor (Homo sapiens) (UniProt Q969F8); assay: Human kisspeptin (KISS1R) small molecule agonists, calcium flux assay in KISS1R-HEK293 cells (AID 1920064; active means well fitted curve in the direction sought with a large enough effect in the repeat runs; an effect the other way counts as inactive or inconclusive)
Chain of KiSS-1 receptor (Homo sapiens) (Q969F8 whole entry, looked up): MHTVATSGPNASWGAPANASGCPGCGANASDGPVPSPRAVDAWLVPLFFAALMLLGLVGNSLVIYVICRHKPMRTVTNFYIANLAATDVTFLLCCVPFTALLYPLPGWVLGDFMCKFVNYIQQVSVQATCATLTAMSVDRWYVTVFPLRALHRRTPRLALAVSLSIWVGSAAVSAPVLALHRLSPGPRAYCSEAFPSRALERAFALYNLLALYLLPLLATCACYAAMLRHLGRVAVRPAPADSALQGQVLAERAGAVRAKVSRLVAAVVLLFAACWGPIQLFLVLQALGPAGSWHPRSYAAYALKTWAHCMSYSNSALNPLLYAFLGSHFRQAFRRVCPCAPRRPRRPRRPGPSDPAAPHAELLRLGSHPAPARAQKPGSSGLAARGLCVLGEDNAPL
Method in brief: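 Intracellular calcium mobilization in KISS1R-HEK293 cells was recorded by fluorescence (Ex/Em 480/540) for 3 min following compound addition to cells pre-loaded 1 h with calcium dye.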

[5] = G protein-coupled receptor (GPCR) small molecule agonists, calcium flux assay: HEK293 wild type cell line counter screen (AID 1920065)
Method in brief: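 In this agonist-mode screen, ATP is the positive control and DMSO the vehicle. Cells grow 18 h before a 1 h dye incubation at 37 C; signal is taken at Ex/Em 480/540 over 3 min.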

[6] = p53 small molecule agonists, cell-based qHTS assay with human liver microsomes (AID 1963577)
Method in brief: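 Cells carrying a p53-responsive bla reporter were rested 5 h (37 C, 5% CO2) before compound transfer. Human liver microsomes plus NADPH, 0.5 mg/mL final apiece, supplied metabolism during the 16 h 37 C exposure.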

[7] = p53 small molecule agonists, cell-based qHTS assay with rat liver microsomes (AID 1963578)
Method in brief: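 Fluorescence from a beta-lactamase reporter under a p53 response element was measured after cells had been incubated 16 h at 37 C with test compound and rat liver microsomes plus NADPH (0.5 mg/mL final each).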

[8] = p53 small molecule agonists, cell-based qHTS assay with human liver microsomes: qHTS cell viability counter screen (AID 1963579); further: nearly all actives have a fitted effect of over 45% in size
Method in brief: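 Seed p53RE-bla cells at 4,000 per well; incubate 5 h at 37 C; add compound, human liver microsomes and NADPH; incubate 16 h at 37 C; add CellTiter-Glo; after 30 min at room temperature, read luminescence.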

[9] = p53 small molecule agonists, cell-based qHTS assay with rat liver microsomes: qHTS cell viability counter screen (AID 1963580); further: nearly all actives have a fitted effect of over 45% in size
Method in brief: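 p53RE-bla HCT-116 cells were exposed 16 h at 37 C to compounds with rat liver microsomes (0.5 mg/mL) and NADPH (0.5 mg/mL). Viability was measured in the same wells as ATP content by CellTiter-Glo luminescence.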

[10] = target: 5-hydroxytryptamine receptor 2A (Homo sapiens) (UniProt P28223); assay: 5-hydroxytryptamine receptor 2A (HTR2A) small molecule agonists, cell-based qHTS assay (AID 1963587); further: nearly all actives have a fitted effect of over 30% in size
Chain of 5-hydroxytryptamine receptor 2A (Homo sapiens) (P28223 whole entry, looked up): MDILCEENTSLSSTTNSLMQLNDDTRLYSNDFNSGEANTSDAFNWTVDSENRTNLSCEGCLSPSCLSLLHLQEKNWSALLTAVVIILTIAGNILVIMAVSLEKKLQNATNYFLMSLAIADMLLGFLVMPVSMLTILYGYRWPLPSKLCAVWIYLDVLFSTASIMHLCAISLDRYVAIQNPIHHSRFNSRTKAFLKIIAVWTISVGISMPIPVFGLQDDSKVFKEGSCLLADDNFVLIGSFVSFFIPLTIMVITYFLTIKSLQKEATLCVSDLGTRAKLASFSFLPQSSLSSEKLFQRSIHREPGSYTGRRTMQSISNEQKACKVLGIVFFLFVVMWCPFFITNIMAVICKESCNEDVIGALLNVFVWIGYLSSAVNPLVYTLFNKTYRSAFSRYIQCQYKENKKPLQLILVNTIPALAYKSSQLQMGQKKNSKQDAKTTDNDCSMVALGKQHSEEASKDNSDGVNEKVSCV
Method in brief: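 CHO cells stably expressing human HTR2A, plated 18 h, loaded with calcium dye 1 h at 37 C. Agonist mode: compounds added and intracellular calcium fluorescence recorded kinetically for 2 min at 1 sec intervals.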

[11] = target: Muscarinic acetylcholine receptor M1 (Homo sapiens) (UniProt P11229); assay: Cholinergic receptor muscarinic 1 (CHRM1) small molecule antagonists, cell-based qHTS assay (AID 1963588); further: nearly all actives have a fitted effect of over 40% in size
Chain of Muscarinic acetylcholine receptor M1 (Homo sapiens) (P11229 whole entry, looked up): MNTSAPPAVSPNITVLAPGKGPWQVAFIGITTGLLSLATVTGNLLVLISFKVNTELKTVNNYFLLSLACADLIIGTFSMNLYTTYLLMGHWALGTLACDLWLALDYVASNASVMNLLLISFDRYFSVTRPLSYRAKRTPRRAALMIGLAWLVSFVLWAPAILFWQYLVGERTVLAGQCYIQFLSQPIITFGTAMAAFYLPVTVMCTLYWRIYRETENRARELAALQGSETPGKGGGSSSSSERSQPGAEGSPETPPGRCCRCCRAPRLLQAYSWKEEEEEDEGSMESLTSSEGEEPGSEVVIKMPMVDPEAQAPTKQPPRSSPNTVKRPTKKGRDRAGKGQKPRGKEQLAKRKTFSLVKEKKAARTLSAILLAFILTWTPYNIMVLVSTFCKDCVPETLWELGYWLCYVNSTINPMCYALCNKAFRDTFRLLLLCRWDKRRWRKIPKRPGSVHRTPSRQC
Method in brief: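 CHRM1-CHO calcium-flux assay, antagonist mode. Cells were seeded 18 h, dye-loaded 1 h at 37 C and given compound for 5 min at RT, then acetylcholine was added at 50nM. FDSS fluorescence was read 3 min; 15 concentrations, three runs.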

[12] = target: Muscarinic acetylcholine receptor M1 (Homo sapiens) (UniProt P11229); assay: Cholinergic receptor muscarinic 1 (CHRM1) small molecule agonists, cell-based qHTS assay (AID 1963589); further: nearly all actives have a fitted effect of over 35% in size
Method in brief: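 Stable CHRM1-CHO cells (human receptor) were incubated 18 h, dye-loaded for 1 h at 37 C and exposed to test compounds for agonist activity, with calcium-dependent fluorescence followed kinetically.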

[13] = cAMP Responsive Elements (CRE) small molecule antagonists, cell-based qHTS assay (AID 1963591; active means well fitted inhibition curve with a large enough effect in the signal ratio in the repeat runs, not every such curve was filed as active; the % refers to the signal ratio)
Method in brief: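 qHTS in CRE-bla HEK 293T cells: compound in DMSO, then 0.25 uM NKH477 (final), 3 h at 37 °C/5% CO2; beta-lactamase FRET read-out after 2 h substrate incubation.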

[14] = target: Beta-2 adrenergic receptor (Homo sapiens) (UniProt P07550); assay: Adrenergic beta2 receptor (ADRB2) small molecule antagonists, cell-based qHTS assay (AID 1963592); further: series mostly up to about 92 µM; nearly all actives have a fitted effect of over 50% in size
Chain of Beta-2 adrenergic receptor (Homo sapiens) (P07550 whole entry, looked up): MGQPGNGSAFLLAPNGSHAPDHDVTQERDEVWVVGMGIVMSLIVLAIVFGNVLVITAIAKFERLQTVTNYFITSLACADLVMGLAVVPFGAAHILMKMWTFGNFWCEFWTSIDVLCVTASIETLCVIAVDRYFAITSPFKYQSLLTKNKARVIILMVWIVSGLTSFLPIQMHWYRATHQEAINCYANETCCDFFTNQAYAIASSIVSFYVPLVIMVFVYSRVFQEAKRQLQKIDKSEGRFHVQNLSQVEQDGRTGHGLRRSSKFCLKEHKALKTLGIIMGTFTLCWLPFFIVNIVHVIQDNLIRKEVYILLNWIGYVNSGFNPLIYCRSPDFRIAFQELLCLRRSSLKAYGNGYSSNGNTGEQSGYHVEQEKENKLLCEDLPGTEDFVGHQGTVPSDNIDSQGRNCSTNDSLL
Method in brief: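 Cells (CHO, stable ADRB2 overexpression) incubated 18-20hr at 37C; compounds added from DMSO; agonist mix (1nM isoproterenol, 100uM IBMX, 25uM Ro-20-1724) added; 0.5hr RT; d2-cAMP and anti-cAMP-cryptate added; 1hr RT; 665/615 nm read.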

[15] = target: Beta-2 adrenergic receptor (Homo sapiens) (UniProt P07550); assay: Adrenergic beta2 receptor (ADRB2) small molecule agonists, cell-based qHTS assay (AID 1963593);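 further: CHO cells stably overexpressing human ADRB2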
Method in brief: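 CHO cells stably over-expressing ADRB2 were plated overnight at 37C, then dosed with compounds plus a stimulation mix containing 100uM IBMX and 25uM Ro-20-1724 for 0.5hr at room temperature. cAMP was measured by HTRF competition, 1hr.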

[16] = target: D(2) dopamine receptor (Homo sapiens) (UniProt P14416); assay: Dopamine D2 receptor (DRD2) small molecule agonists, cell-based qHTS assay (AID 1963594); further: nearly all actives have a fitted effect of over 35% in size
Chain of D(2) dopamine receptor (Homo sapiens) (P14416 whole entry, looked up): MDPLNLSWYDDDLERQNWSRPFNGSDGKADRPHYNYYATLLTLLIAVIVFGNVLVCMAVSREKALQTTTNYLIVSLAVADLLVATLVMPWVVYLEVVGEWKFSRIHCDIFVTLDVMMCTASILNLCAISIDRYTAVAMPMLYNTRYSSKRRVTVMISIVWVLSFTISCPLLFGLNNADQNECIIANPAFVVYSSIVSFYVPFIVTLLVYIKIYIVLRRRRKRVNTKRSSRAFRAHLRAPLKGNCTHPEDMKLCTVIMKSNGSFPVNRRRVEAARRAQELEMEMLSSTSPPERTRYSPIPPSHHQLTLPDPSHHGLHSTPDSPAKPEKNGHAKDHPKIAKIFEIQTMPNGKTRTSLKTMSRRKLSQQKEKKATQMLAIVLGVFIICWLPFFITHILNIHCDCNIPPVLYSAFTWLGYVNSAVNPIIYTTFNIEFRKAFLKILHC
Method in brief: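 HEK293 cells stably expressing human DRD2, pre-treated with PDE inhibitor Ro20-1724 (0.1 mM final) and compound 10 min at room temperature, then stimulated with NKH477 (200nM […]) for 30 min. cAMP read by HTRF (665/620 nm).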

[17] = target: D(2) dopamine receptor (Homo sapiens) (UniProt P14416); assay: Dopamine D2 receptor (DRD2) small molecule antagonists, cell-based qHTS assay (AID 1963595; active means well fitted inhibition curve with a large enough effect in the signal ratio in the repeat runs, with a control signal flat; the % refers to the signal ratio)
Method in brief: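 Stable D2 receptor HEK293 line, 24 h after seeding. Compound preincubated 10 min, then quinpirole (12 nM) with forskolin analogue NKH477 (200 nM), 30 min, room temperature. Detection by time-resolved FRET of cAMP.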

[18] = p53 small molecule agonists, cell-based qHTS assay (AID 1963582; active means well fitted activation curve with a large enough effect in the signal ratio in the repeat runs, not every such curve was filed as active; the % refers to the signal ratio)
Method in brief: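 Agonist activity was scored from beta-lactamase FRET fluorescence in p53RE-bla cells treated 16 h at 37 C with compounds in DMSO, substrate incubation being 2 h at room temperature.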

[19] = target: 5-hydroxytryptamine receptor 2A (Homo sapiens) (UniProt P28223); assay: 5-hydroxytryptamine receptor 2A (HTR2A) small molecule antagonists, cell-based qHTS assay (AID 1963586); further: nearly all actives have a fitted effect of over 45% in size
Method in brief: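 Antagonist-mode intracellular calcium assay: DOI (4 nM) added after 5 min compound pre-incubation at room temperature to dye-loaded HTR2A-CHO cells. Fluorescence followed for 3 min, sampled every second.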

[20] = cAMP Responsive Elements (CRE) small molecule agonists, cell-based qHTS assay (AID 1963590)
Method in brief: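 FRET-based beta-lactamase readout (LiveBLAzer B/G, 2 h RT) quantified CRE activation in HEK 293T CRE-bla cells after 3 h treatment with DMSO-dissolved compounds.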

| SMILES | Potency [1] | Potency [2] | Potency [3] | outcome [4] | outcome [5] | Potency [6] | Potency [7] | Potency [8] | Potency [9] | Potency [10] | Potency [11] | Potency [12] | Potency [13] | Potency [14] | Potency [15] | Potency [16] | Potency [17] | Potency [18] | Potency [19] | Potency [20] |
| --- | --- | --- | --- | --- | --- | --- | --- | --- | --- | --- | --- | --- | --- | --- | --- | --- | --- | --- | --- | --- |
| CCCSS/C(CCO)=C(\C)N(C=O)Cc1cnc(C)nc1N | inactive | 29.8 µM (active) | inactive | inactive | inactive | inactive | inactive | inactive | inactive | inactive | inactive | inactive | inactive | inactive | inactive | inactive | inactive | – | – | – |
| CC(C)C(=O)OCc1ccccc1 | inactive | inactive | inactive | inactive | inactive | inactive | inactive | inactive | – | inactive | inactive | inactive | inactive | inactive | – | inactive | inactive | inactive | inactive | inactive |
| Cc1ncc([N+](=O)[O-])n1CC(C)O (centres undefined) | inactive | inactive | inactive | inactive | inactive | inactive | inactive | inactive | inactive | – | – | – | inactive | inactive | inactive | inactive | inactive | – | – | inactive |
| CC1(N)CCC(C(C)(C)N)CC1 (centres undefined) | inactive | inactive | inactive | inactive | inactive | inactive | inactive | inactive | inactive | inactive | inactive | – | inactive | inactive | – | inactive | inactive | – | – | inactive |
| CCN(CC)c1ccc(C=O)cc1 | inactive | inactive | inactive | inactive | inactive | inactive | inactive | inactive | – | inactive | inactive | inactive | inactive | inactive | – | inactive | inactive | inactive | inactive | inactive |
| ON=C1CCCC1 | inactive | inactive | inactive | inactive | inactive | inactive | inactive | inactive | – | inactive | inactive | inactive | inactive | inactive | – | inactive | inactive | inactive | inactive | inactive |
| Cc1c(NC(C)C)c(=O)n(-c2ccccc2)n1C | inactive | inactive | inactive | inactive | inactive | inactive | inactive | inactive | – | inactive | inactive | inactive | inactive | inactive | – | – | inactive | inactive | inactive | inactive |
